# For part of these data: Results with a measured potency or affinity are listed apart.
# Tests used:
# Set-up in all cases: scale not given: direction of the effect not stated beside the values
# [1] = target: Protein translocase subunit SecA (Escherichia coli (strain K12)) (UniProt P10408); test: Assay to Identify E. coli SecA ATPase Inhibitors; type: functional; details: 30 µM
# [2] = target: T1, Ubiquitin-activating enzyme e1, putative (Leishmania donovani (strain BPK282A1)) (UniProt E9BSI1); test: Leishmania donovani Ubiquitin Activating Enzyme (LdE1); type: functional; details: 30 µM
# T1 sequence (whole entry): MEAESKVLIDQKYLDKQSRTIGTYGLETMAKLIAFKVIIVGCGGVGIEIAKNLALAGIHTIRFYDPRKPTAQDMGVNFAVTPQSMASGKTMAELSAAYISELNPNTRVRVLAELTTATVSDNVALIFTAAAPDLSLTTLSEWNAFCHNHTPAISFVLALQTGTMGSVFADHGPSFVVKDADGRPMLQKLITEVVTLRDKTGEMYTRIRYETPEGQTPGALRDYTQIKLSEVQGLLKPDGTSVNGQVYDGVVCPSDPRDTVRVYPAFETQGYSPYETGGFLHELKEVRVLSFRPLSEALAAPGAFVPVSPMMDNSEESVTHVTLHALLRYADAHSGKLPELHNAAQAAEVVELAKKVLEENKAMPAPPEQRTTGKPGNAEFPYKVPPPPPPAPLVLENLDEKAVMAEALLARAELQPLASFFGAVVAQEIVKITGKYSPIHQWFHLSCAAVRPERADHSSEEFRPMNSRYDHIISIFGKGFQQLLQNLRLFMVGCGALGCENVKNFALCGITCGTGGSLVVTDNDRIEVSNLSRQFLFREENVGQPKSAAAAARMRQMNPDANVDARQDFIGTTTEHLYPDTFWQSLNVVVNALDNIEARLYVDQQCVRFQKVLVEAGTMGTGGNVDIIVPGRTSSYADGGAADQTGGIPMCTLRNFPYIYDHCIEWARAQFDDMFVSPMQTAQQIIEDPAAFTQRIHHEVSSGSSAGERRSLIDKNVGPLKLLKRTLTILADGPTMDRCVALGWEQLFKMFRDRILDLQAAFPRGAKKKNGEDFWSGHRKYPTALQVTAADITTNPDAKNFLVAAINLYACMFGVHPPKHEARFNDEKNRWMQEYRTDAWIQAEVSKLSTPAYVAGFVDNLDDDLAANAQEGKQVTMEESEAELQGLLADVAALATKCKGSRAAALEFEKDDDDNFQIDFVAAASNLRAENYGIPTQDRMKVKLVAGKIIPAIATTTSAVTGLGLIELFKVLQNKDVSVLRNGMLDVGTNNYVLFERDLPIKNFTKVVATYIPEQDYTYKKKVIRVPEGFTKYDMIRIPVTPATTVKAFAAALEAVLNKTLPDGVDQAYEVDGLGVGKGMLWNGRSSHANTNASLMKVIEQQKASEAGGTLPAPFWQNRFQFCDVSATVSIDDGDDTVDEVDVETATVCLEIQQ
# [3] = target: AMP-activated protein kinase, AMPK (Homo sapiens) (UniProt P54646+O43741+P54619+Q9UGJ0+Q9Y478+Q13131+Q9UGI9); test: AMP-dependent Kinase enzyme assay. An in vitro enzyme assay that detects ADP turnover that is directly proportional to AMPK activity. This uses naive AMPK that is activated during the assay with MK-8722; type: functional; details: 30 µM
# [4] = target: Sialic acid-binding Ig-like lectin 9 (Homo sapiens) (UniProt Q9Y336); test: Hs-Siglec9 ALPHAscreen SOP 20170721; details: 10 µM
# Trypanosoma cruzi = test: Trypanosoma cruzi phosphomannomutase and mannose-1-phosphate guanylyltransferase assay; type: functional; details: 10 µM
# [5] = target: T2, Arginase-2, mitochondrial (Homo sapiens) (UniProt P78540); test: in vitro enzyme assay to detect the production of urea directly proportional to the activity of Arginase II; type: functional; details: 33.3 µM; also: in the data most compounds retested in dose-response had high values
# T2 sequence (whole entry): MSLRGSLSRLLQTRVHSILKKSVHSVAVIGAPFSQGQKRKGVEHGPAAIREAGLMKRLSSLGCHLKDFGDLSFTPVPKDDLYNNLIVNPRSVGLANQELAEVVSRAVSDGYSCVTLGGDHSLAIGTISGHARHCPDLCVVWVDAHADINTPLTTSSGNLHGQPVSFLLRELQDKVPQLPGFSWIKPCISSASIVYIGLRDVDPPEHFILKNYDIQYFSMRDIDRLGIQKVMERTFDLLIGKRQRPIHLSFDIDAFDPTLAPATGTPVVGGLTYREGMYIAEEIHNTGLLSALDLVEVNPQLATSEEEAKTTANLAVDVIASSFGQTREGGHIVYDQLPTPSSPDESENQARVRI
# [6] = target: T3, Proteasome subunit beta (Trypanosoma cruzi) (UniProt O96673); test: Trypanosoma cruzi proteasome chymotrypsin-like activity (TcProtChymo) assay.; also: in the data most compounds retested in dose-response had high values; type: functional; details: 9.37 µM
# T3 sequence (whole entry): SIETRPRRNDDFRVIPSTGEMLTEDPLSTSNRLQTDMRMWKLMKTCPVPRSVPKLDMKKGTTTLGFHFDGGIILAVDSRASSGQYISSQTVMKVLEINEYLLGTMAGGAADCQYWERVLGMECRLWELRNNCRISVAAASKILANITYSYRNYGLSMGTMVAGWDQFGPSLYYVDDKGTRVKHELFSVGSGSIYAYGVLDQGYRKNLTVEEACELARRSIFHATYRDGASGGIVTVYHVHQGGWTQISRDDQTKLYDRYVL
# Homo sapiens = organism: Homo sapiens; test: To identify inhibition of the IFN signalling (Jak-Stat) pathway via expression of an eGFP reporter gene under the control of an IFN-stimulated response element (ISRE) containing MxA promoter.; type: functional; details: 30 µM
# [7] = target: T4, Tyrosyl-tRNA synthetase, putative (Trypanosoma cruzi (strain CL Brener)) (UniProt Q4DSP6); test: Trypanosoma cruzi tyrosyl tRNA synthetase (TcYRS) _High Tyrosine SOP; type: functional; details: 30 µM; also: in the data most compounds retested in dose-response had high values
# T4 sequence (whole entry): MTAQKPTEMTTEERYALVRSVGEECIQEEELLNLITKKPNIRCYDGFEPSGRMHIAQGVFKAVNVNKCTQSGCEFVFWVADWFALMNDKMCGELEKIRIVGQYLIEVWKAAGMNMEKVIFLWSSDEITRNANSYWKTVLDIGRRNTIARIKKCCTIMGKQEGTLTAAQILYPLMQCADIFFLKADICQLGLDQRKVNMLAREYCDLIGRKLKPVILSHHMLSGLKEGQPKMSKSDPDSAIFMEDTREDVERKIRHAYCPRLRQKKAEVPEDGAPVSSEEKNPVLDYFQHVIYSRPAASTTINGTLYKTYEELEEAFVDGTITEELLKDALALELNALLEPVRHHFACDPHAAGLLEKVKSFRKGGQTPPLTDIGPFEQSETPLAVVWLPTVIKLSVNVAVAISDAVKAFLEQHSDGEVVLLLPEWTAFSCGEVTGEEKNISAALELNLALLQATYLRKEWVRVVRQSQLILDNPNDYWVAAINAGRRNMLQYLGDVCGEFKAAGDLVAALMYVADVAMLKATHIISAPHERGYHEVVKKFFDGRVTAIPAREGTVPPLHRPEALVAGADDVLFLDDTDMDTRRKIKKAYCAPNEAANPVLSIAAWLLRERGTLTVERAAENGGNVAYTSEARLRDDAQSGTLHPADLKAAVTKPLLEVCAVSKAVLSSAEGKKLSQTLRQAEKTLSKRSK
# [8] = target: T4, Tyrosyl-tRNA synthetase, putative (Trypanosoma cruzi (strain CL Brener)); test: Trypanosoma cruzi tyrosyl tRNA synthetase (TcYRS) SOP; type: functional; details: 30 µM
# [9] = target: Chromo domain-containing protein 1 (Saccharomyces cerevisiae (strain ATCC 204508 / S288c) (Baker's yeast)) (UniProt P32657); test: ScCHD-1 Enzyme Inhibition Assay; type: functional; details: 30 µM; also: in the data most compounds retested in dose-response had high values
# Chromo domain-containing protein 1 (Saccharomyces cerevisiae (strain ATCC 204508 / S288c) (Baker's yeast)), sequence (P32657 whole entry, the tested form may be a part): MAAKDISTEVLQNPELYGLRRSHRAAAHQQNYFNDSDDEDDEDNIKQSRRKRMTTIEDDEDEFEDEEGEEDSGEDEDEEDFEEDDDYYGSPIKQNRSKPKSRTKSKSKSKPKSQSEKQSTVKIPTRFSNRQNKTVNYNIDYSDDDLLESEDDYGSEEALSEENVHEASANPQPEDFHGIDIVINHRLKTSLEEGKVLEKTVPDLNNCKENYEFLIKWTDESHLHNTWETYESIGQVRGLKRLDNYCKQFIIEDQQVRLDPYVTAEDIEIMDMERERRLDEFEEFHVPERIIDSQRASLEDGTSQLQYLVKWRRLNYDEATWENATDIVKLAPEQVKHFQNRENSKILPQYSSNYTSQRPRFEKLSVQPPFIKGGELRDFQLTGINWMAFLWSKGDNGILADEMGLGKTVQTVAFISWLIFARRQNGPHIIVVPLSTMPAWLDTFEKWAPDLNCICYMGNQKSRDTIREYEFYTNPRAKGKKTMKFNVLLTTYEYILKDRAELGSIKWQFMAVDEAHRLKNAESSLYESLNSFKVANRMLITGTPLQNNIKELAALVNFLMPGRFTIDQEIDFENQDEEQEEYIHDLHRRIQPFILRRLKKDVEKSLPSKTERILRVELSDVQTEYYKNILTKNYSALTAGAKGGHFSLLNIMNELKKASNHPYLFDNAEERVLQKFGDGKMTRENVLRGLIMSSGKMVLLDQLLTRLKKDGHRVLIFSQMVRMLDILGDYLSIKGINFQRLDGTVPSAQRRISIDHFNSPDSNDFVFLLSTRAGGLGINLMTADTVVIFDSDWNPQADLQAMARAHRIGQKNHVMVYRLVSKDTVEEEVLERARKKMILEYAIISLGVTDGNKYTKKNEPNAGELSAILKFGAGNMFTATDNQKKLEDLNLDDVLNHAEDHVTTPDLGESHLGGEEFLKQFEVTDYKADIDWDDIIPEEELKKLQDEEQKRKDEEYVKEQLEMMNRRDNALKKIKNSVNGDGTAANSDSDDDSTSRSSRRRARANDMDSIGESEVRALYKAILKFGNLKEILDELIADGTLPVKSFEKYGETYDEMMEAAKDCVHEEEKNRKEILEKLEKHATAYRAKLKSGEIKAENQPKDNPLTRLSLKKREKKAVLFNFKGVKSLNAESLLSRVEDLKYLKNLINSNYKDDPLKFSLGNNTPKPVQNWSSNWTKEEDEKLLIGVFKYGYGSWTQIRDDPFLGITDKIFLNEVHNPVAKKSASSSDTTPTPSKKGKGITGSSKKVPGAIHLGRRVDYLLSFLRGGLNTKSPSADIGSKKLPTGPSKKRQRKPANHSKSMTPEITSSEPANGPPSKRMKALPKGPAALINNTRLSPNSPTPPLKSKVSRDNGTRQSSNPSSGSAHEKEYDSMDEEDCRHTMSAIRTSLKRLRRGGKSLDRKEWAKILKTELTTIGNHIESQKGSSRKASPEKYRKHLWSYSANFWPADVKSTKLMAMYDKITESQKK
# Sialic acid-binding Ig-like lectin 9 (Homo sapiens), sequence (Q9Y336 whole entry): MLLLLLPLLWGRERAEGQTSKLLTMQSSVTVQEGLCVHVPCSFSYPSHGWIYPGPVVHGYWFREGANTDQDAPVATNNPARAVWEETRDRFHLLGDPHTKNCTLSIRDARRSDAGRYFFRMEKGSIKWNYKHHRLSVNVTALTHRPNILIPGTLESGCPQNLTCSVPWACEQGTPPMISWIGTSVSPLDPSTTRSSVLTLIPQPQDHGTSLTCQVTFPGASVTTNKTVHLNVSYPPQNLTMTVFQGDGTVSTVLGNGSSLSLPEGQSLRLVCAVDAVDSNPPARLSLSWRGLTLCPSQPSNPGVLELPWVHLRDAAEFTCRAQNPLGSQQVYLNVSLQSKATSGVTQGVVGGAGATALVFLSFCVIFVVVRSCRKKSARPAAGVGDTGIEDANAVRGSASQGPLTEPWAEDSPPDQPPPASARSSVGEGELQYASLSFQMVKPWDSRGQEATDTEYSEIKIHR
# Protein translocase subunit SecA (Escherichia coli (strain K12)), sequence (P10408 whole entry): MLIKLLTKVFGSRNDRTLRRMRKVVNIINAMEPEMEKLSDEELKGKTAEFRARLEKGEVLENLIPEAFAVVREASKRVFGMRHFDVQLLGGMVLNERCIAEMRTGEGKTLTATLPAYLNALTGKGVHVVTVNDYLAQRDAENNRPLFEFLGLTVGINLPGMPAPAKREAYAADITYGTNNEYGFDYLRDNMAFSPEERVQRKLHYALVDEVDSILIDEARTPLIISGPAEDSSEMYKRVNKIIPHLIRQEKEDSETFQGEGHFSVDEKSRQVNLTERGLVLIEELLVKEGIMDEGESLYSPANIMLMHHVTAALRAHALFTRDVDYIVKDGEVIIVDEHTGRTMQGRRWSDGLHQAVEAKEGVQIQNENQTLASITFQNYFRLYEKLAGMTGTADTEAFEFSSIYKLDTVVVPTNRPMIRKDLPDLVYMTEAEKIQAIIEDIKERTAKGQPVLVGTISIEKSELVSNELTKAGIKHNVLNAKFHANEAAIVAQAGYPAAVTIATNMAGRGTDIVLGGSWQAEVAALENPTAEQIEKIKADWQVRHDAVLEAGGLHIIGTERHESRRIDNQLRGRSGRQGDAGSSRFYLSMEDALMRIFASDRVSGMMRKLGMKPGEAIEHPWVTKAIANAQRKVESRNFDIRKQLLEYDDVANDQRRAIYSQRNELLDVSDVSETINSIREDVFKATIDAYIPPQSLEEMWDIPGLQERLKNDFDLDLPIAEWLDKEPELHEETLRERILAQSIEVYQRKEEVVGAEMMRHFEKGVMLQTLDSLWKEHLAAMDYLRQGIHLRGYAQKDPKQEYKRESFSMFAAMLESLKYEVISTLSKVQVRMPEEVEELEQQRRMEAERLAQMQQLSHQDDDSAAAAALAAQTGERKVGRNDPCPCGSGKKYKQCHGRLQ
Structure (SMILES),Percent Effect [1],Percent Effect [2],Percent Effect [3],Percent Effect [4],Percent Effect (Trypanosoma cruzi),Percent Effect [5],Percent Effect [6],Percent Effect (Homo sapiens),Percent Effect [7],Percent Effect [8],Percent Effect [9]
O=C(C1CCOCC1)N1CCO[C@H]2[C@@H](OCc3ccncc3)CC[C@@H]21,-7.25%,16.2%,-5.41%,21.1%,4.1%,1.67%,6.17%,32.4%,2.97%,13.4%,-6.34%
O=C(NCc1ccccc1F)N1CCC(C2OCCO2)CC1,-3.95%,7.89%,-0.484%,-1.41%,-5.94%,-5.92%,7.19%,-6.9%,4.25%,7.79%,-3.04%
CN(Cc1ccsc1)C(=O)CS(=O)(=O)Cc1ccc(Cl)c(Cl)c1,-1.27%,-5.2%,10.5%,-5.21%,7.15%,0.21%,15.6%,7.44%,-13.3%,0%,-13.1%
O=C(NCc1ccccn1)N(Cc1ccc(F)cc1F)C1CC1,-3.99%,12.7%,3.15%,9.47%,-0.0944%,-1.52%,5%,12%,5.42%,13.9%,-5.13%
CC(=O)N1CCCN(C(=O)NCCc2ccc(Cl)s2)CC1,-2.98%,-1.27%,2.05%,0.11%,2.97%,-4.95%,6.35%,15.8%,3.12%,7.59%,7.14%
O=C(c1ncccn1)N1C[C@H]2CCC[C@@]2(COCC2CCOCC2)C1,-5.07%,10.8%,1.99%,-7.31%,6.16%,-0.319%,19.9%,25.2%,6.49%,15.4%,2.35%
